# Measurements taken from PubChem BioAssay (Tox21).
# The source made the active and inactive calls. Calls come from the whole dose curve; as a rule, active = well fitted curve in the direction sought with a large enough effect in the repeat runs; inconclusive = weak or mixed curves; inactive = flat fitted curve, though single readings scatter.
# Experiment: qHTS assay to test for compound auto fluorescence at 590 nm (red) in HepG2 cell free culture (AID 720684)
# Settings: cell-free medium autofluorescence, red 540/590 nm; series mostly up to 91.3 µM; fluorescence, % of Rose Bengal: at the top concentration
# Description: U.S. Tox21 Program National Center for Advancing Translational Sciences [NCATS] NIH Chemical Genomics Center [NCGC] U.S. Environmental Protection Agency [EPA] National Institutes of Environmental Health Sciences [NIEHS] National Toxicology Program [NTP] U.S. Food and Drug Administration [FDA] Tox21 Assay Overview: Compound auto fluorescence often interferes with screening of the compound library against various biological targets and signaling pathways. Some of these compounds may have fluorophoric properties. Such properties may interfere with the assay outputs resulting in false positives and/or negatives. To decrease such complications and ensure the compound activities are relevant in terms of biological response, the Tox21 10K compound library was screened for auto fluorescence. From the fluorophores used as reporter signals in our screening assays, the auto fluorescence equivalencies of compounds against three fluorophores have been evaluated: Triamterene, Fluorescein and Rose Bengal sodium for blue, green and red fluorescence, respectively. The fluorescence intensities were measured using Excitation/Emission wavelengths at 405/460nm, 485/535nm and 540/590nm for blue, green and red labels, respectively. This assay includes the red fluorescence data.
# Tox21 Assay Protocol Summary: 5 uL of culture medium (MEM containing 10% FBS) per well was dispensed into black wall/clear bottom 1536-well plates using a Multidrop Combi Dispenser (ThermoFisher Scientific, Waltham, MA). After 23 nL compound or DMSO vehicle was transferred into assay plate by a pintool work station (Kalypsys, San Diego, CA), fluorescence intensities in the assay plates were measured by an Envision (PerkinElmer, Shelton, CT) plate reader using three labels for measuring blue, green and red fluorescence at […] 460, 535 and 590nm respectively.
# % is set by controls: 0 for no effect and ±100 for the full control effect.
row,Structure (SMILES),"fluorescence, % of Rose Bengal"
1,C=CCOC(=O)c1ccc(C(=O)OCC=C)c(C(=O)OCC=C)c1,0.119% (inactive)
2,CC(C)CCC(=O)CCC(C)C,0.0675% (inactive)
3,CC1=CC[C@H](CC=O)C1(C)C,0.0302% (inactive)
4,C[CH2][Ge]([Cl])([CH2]C)[CH2]C,-0.022% [at 95.7 µM] (inactive)
5,CNC(=O)NC,-0.118% [at 95.7 µM] (inactive)
6,OCCCCCCCl,-0.0223% [at 95.7 µM] (inactive)
7,O=CN1CCOCC1,0.162% (inactive)
8,O=C(O)c1c(Cl)ccc(Cl)c1Cl,-0.0151% (inactive)
9,CCCCCCCCCCCCCCCCI,-0.0349% [at 18.6 µM] (inactive)
10,CC(C)(c1ccc(Oc2ccc3c(c2)C(=O)OC3=O)cc1)c1ccc(Oc2ccc3c(c2)C(=O)OC3=O)cc1,-0.159% (inactive)
11,CCC1Nc2cc(Cl)c(S(N)(=O)=O)cc2S(=O)(=O)N1 (stereo not given),-0.0195% [at 46 µM] (inactive)
12,C=COCCOCCOC=C,0.0046% (inactive)
13,Nc1c(NC/C=C\COc2cc(CN3CCCCC3)ccn2)c(=O)c1=O,0.176% [at 46 µM] (inactive)
14,C[N+](C)(C)CC(O)CCl (stereo not given),-0.242% (inactive)
15,CCN(Cc1cccc(S(=O)(=O)O)c1)c1ccccc1,0.12% (inactive)
16,O=CO,0.0285% [at 9.17 µM] (inactive)
17,COc1cc([N+](=O)[O-])ccc1N,-0.097% (inactive)
18,COc1ccc(N=Nc2cc(C)c(N=Nc3ccc(S(=O)(=O)O)cc3)cc2OC)cc1,0.0446% (inactive)
19,CCOC(=O)CCCCCCCCC(=O)OCC,-0.0987% (inactive)
20,CC(C)COC(=O)CC(C(=O)OCC(C)C)S(=O)(=O)O (stereo not given),0.0153% (inactive)

row,Structure (SMILES),"fluorescence, % of Rose Bengal"
1,CC(=O)Nc1ncc([N+](=O)[O-])s1,0.0185% [at 46 µM] (inactive)
2,CCCCCCCCCOCC1CO1 (stereo not given),-0.0203% [at 95.7 µM] (inactive)
3,CCCCCCCCOC(C)=O,-0.459% (inactive)
4,CNC(=O)C(c1ccccc1)c1ccccc1,0.0603% (inactive)
5,CC(C)(C)NCCO,-0.174% (inactive)
6,CC(=O)/C=C/c1ccco1,-0.0041% [at 95.7 µM] (inactive)
7,CCCCOC(=O)C(=O)OCCCC,-0.124% (inactive)
8,CC(CC(=O)O)CC(C)(C)C (stereo not given),0.0846% (inactive)
9,CCN(CCC#N)c1ccccc1,-0.276% (inactive)
10,COc1ccc(NS(=O)(=O)c2ccc(N)cc2)nn1,-0.359% [at 18.6 µM] (inactive)
11,CC(=O)OCCCc1ccccc1,0.0364% (inactive)
12,CCNC(=O)/C=C/c1cccc(Br)c1,0.0059% [at 46 µM] (inactive)
13,O=C(O)c1ccccc1C(=O)OCc1ccccc1,-0.0452% (inactive)
14,COC(OC)C(C)c1ccccc1 (stereo not given),0.0352% (inactive)
15,CO[Si](CCCCl)(OC)OC,-0.0394% (inactive)
16,CC(=O)OC(C(=O)c1ccccc1)c1ccccc1 (stereo not given),0.0032% (inactive)
17,CC1(N)CCC(C(C)(C)N)CC1 (stereo not given),-0.187% (inactive)
18,C=C(C)C(=O)OC,0.0108% (inactive)
19,CCC(C)N (stereo not given),0.0929% (inactive)
20,CN=C(NC#N)NCCSCc1csc(N=C(N)N)n1,-0.195% [at 46 µM] (inactive)
